Results with a measured potency or affinity are listed apart.

In general, Inhibition refers to the change of the read-out against control, counted positive when it falls.

The subject of one assay is Klebsiella pneumoniae. To be noted: Concentration 32 ug.mL-1; ASSAY_TEST Inhibition of Bacterial Growth; detection method Absorption (OD600); MEDIA CAMHB; plate type 384well; NBS; CORNING #3640; time 18 hr.
The next assay concerns Candida albicans. To be noted: 32 ug/mL.
In the next assay the test system is Cryptococcus neoformans. Particulars: Concentration 32 ug.mL-1; ASSAY_TEST Inhibition of Fungal Growth; detection method Resazurin; Absorption (OD600-OD570); plate type 384well; NBS; CORNING #3640. For orientation: The colour change of resazurin is a common sign of viable cells or microbes.

Consider `Cc1ccc(/C=N/NC(=O)c2c[nH]c3ccccc23)cc1`, for which the figures for the Inhibition with Klebsiella pneumoniae, with Candida albicans and in the assay with Cryptococcus neoformans were 10.41%, 1.17% and -0.49%, respectively.

For `Cc1ccc(CNNC(N)=O)cc1.Cl`, the Inhibition is 11.02% with Klebsiella pneumoniae, -0.27% in the assay on Candida albicans and -5.64% in the assay with Cryptococcus neoformans.

As for `CC(=O)Oc1cccc(C=C2N=C(c3ccccc3)OC2=O)c1`, the Inhibition in the assay on Klebsiella pneumoniae is 1.18%; in the assay on Candida albicans, 2.1%; in the assay with Cryptococcus neoformans, -5.65%.

Consider `Clc1ccc(-c2cn3ccccc3n2)cc1`, for which the Inhibition in the assay on Klebsiella pneumoniae is 18.54%; with Candida albicans, -1.23%; with Cryptococcus neoformans, -7.53%.

For the molecule `CCOC(=O)c1c(C)[nH]c2ccc(OC)cc12`, the Inhibition with Klebsiella pneumoniae is 6.33%; in the assay with Candida albicans, 1.53%; in the assay on Cryptococcus neoformans, -2.15%.

Take `Cc1ccc(C2c3ccc4ccccc4c3Oc3nc4c(c(N)c32)CCCC4)cc1.Cl` (centres undefined): the values for the Inhibition with Klebsiella pneumoniae, with Candida albicans and with Cryptococcus neoformans were -14.84%, 5.49% and 0.21%, respectively.

Turning to `O=C(COc1ccc2ccccc2c1)N/N=C/c1c[nH]c2ccccc12`, the Inhibition in the assay with Klebsiella pneumoniae was 8.99%; in the assay with Candida albicans, 0.9%; in the assay on Cryptococcus neoformans it was -4.09%.

For `C#CCNc1cccc(F)n1`, the Inhibition in the assay with Klebsiella pneumoniae is 9.96%; in the assay on Candida albicans, -0.33%; in the assay with Cryptococcus neoformans, -45.04%.

Regarding `N#Cc1cc(C#N)c(NCCCCC2CCN(Cc3ccccc3)CC2)nc1N`, the Inhibition in the assay with Klebsiella pneumoniae is 18.34%; in the assay with Candida albicans, 1.01%; with Cryptococcus neoformans it was -105.28%.

`CCCC(C)NNC(=O)c1cc2ccccc2[nH]1` (centres undefined): the figures for the Inhibition in the assay with Klebsiella pneumoniae, in the assay on Candida albicans and in the assay with Cryptococcus neoformans were -0.18%, 0.67% and -3.77%, respectively.

Consider `Cn1ccnc1C1c2ccc3cccnc3c2Oc2nc3c(c(N)c21)CCC3` (centres undefined), for which the Inhibition in the assay with Klebsiella pneumoniae is 5.38%; in the assay with Candida albicans it was 2.9%; in the assay on Cryptococcus neoformans it was -104.91%.

Consider `O=C(O)n1ccc2ccccc21`, for which the Inhibition is 4.22% in the assay on Klebsiella pneumoniae, 4.1% with Candida albicans and -3.58% in the assay on Cryptococcus neoformans.

`Cc1nc2c(cc1C#N)c(N)nn2C`: the Inhibition with Klebsiella pneumoniae was 19.03%; in the assay with Candida albicans, 3.97%; with Cryptococcus neoformans it was -10.85%.

For `CCOC(=O)C1=C(C)Nc2nc3c(c(N)c2C1c1cccc(OC)c1)CCCC3` (centres undefined), the Inhibition in the assay on Klebsiella pneumoniae was 2.7%; in the assay on Candida albicans, 5.35%; in the assay on Cryptococcus neoformans, -90.12%.

On to `COc1cc(C=NNC(=O)Cc2c[nH]c3ccccc23)ccc1O`, for which the values for the Inhibition with Klebsiella pneumoniae, in the assay with Candida albicans and in the assay with Cryptococcus neoformans were -2.6%, 0.74% and -1.83%, respectively.

For `C=CCNc1nc(N)c(C#N)cc1C#N`, the Inhibition in the assay on Klebsiella pneumoniae is 12.19%; in the assay with Candida albicans, 3.01%; in the assay on Cryptococcus neoformans it was -39.35%.

Consider `Cn1ccnc1C1C2=C(CC(C)(C)CC2=O)Oc2nc3c(c(N)c21)CCC3` (centres undefined), for which the Inhibition was 9.18% with Klebsiella pneumoniae, -1.44% in the assay with Candida albicans and -62.95% in the assay on Cryptococcus neoformans.

For the molecule `Nc1nc(N)c(C=O)c(-c2ccccc2)c1C=O`, the Inhibition was -1.67% in the assay with Klebsiella pneumoniae, 9.69% in the assay with Candida albicans and -7.8% with Cryptococcus neoformans.

Regarding `Cc1[nH]nc2c1C(c1cccc([N+](=O)[O-])c1)C(C#N)=C(N)O2` (centres undefined), the figures for the Inhibition with Klebsiella pneumoniae, in the assay with Candida albicans and in the assay with Cryptococcus neoformans were 18.43%, -0.54% and -0.61%, respectively.

With `Cc1ccc(C2c3ccc4ccccc4c3Oc3nc4c(c(N)c32)CCCC4)cc1` (centres undefined), the Inhibition was -8.56% in the assay with Klebsiella pneumoniae, 2.81% with Candida albicans and 5.66% in the assay with Cryptococcus neoformans.

As for `COc1ccccc1C1c2ccc3ccccc3c2OC(=NBr)C1(Br)C#N` (centres undefined), the Inhibition with Klebsiella pneumoniae was 11.44%; in the assay with Candida albicans, 0.7%; in the assay with Cryptococcus neoformans, -47.56%.

In the case of `N#Cc1cccnc1Cl`, the results for the Inhibition in the assay with Klebsiella pneumoniae, in the assay with Candida albicans and in the assay on Cryptococcus neoformans were 9.13%, -0.53% and -53.41%, respectively.

On to `Cl.OCCCC1CCNCC1`, for which the Inhibition was 3.57% in the assay with Klebsiella pneumoniae, 1.52% with Candida albicans and -1.05% with Cryptococcus neoformans.

As for `C#CCN(C)c1nc(NCCC2CCN(Cc3ccccc3)CC2)c(C#N)cc1C#N.Cl`, the Inhibition was 3.63% with Klebsiella pneumoniae, -0.31% in the assay on Candida albicans and 0.75% in the assay with Cryptococcus neoformans.

In the case of `COc1cc(C2c3c(nc4c(c3N)CCCC4)Oc3ccc4ccccc4c32)cc(OC)c1OC` (centres undefined), the Inhibition in the assay with Klebsiella pneumoniae is 23.56%; in the assay with Candida albicans, 1.11%; with Cryptococcus neoformans, -4.42%.

In the case of `OCc1c(-c2ccc(Br)cc2)nc2ccccn12`, the figures for the Inhibition in the assay on Klebsiella pneumoniae, in the assay on Candida albicans and with Cryptococcus neoformans were 16.84%, 4.83% and -4.79%, respectively.

With `Cc1ccc(C2C(C#N)=C(N)Oc3c2ccc2ccccc32)cc1` (centres undefined), the Inhibition in the assay with Klebsiella pneumoniae is 1.87%; with Candida albicans it was -0.54%; in the assay on Cryptococcus neoformans, -6.98%.

As for `C#CCNc1nc(NCCCC2CCN(Cc3ccccc3)CC2)c(C#N)cc1C#N.Cl`, the Inhibition in the assay with Klebsiella pneumoniae is -17.1%; in the assay with Candida albicans, 1.71%; in the assay on Cryptococcus neoformans, -40.38%.

Regarding `Cc1ccc(C(O)SNNc2ncnc3c2cnn3-c2ccccc2)cc1` (centres undefined), the Inhibition is 7.03% with Klebsiella pneumoniae, 2.59% in the assay on Candida albicans and -4.5% in the assay on Cryptococcus neoformans.

For the molecule `CCOC(=O)C1=C(C)NC(N)=C(C#N)C1c1ccc([N+](=O)[O-])cc1` (centres undefined), the Inhibition in the assay on Klebsiella pneumoniae was 14.21%; with Candida albicans, 2.04%; in the assay on Cryptococcus neoformans, -47.11%.

For `COc1[nH]c(=O)ccc1C#N`, the Inhibition is 19.79% with Klebsiella pneumoniae, 7.91% in the assay on Candida albicans and -56.43% in the assay with Cryptococcus neoformans.

Turning to `CC(=O)O[C@H]1CC[C@H](NC(=O)c2ccccc2)CC1`, the results for the Inhibition in the assay on Klebsiella pneumoniae, in the assay on Candida albicans and in the assay with Cryptococcus neoformans were 10.24%, 3.3% and -39.27%, respectively.

For the molecule `CC1=C(C(=O)O[C@@H]2C[C@@]3(C)CC[C@H]2C3(C)C)C(c2ccccc2)C(C#N)=C(N)O1` (some centres undefined), the values for the Inhibition in the assay with Klebsiella pneumoniae, with Candida albicans and in the assay on Cryptococcus neoformans were -1.66%, 15.2% and -2.45%, respectively.

As to `CC(=NNC(N)=O)c1c[nH]c2ccccc12`, the Inhibition in the assay with Klebsiella pneumoniae was 10.53%; in the assay on Candida albicans it was 5.46%; in the assay on Cryptococcus neoformans it was -5.64%.

For `Nc1c2c(nc3c1c1ccccc1n3Cc1ccccc1)CCCC2`, the Inhibition in the assay with Klebsiella pneumoniae is 9.09%; in the assay on Candida albicans, 1.09%; with Cryptococcus neoformans, -84.21%.

`C/C=C(/C#N)C(=O)OC`: the Inhibition with Klebsiella pneumoniae was 5.34%; in the assay on Candida albicans it was -0.41%; in the assay on Cryptococcus neoformans, -2.55%.

`C=CCNc1[nH]c2ccc(O)cc2c1C#N`: the results for the Inhibition in the assay with Klebsiella pneumoniae, with Candida albicans and in the assay on Cryptococcus neoformans were 7.13%, 2.34% and -48.34%, respectively.

`O=C1SC(SCc2ccccc2)=NC1=Cc1ccc2c(c1)OCO2`: the Inhibition in the assay with Klebsiella pneumoniae was -9.46%; with Candida albicans it was 1.96%; in the assay with Cryptococcus neoformans it was -6.24%.

The values above are taken from ChEMBL document CHEMBL4513135, “CO-ADD screening of IQOG CSIS (Spain) compounds”.
